The text below walks through data of PubChem BioAssay (NCI).

Common to all, as to assay: NCI-60 one-dose screen, 48 h (100 = growth as untreated, 0 = no growth, -100 = all killed)
Conditions in all cases: 10 µM unless noted

In experiment [1] the test system is HCT-15 colon.
Experiment [2] deals with HT29 colon.
Experiment [3] concerns SNB-75 CNS.
In experiment [4] the test system is SNB-19 CNS.
The test system of experiment [5] is U251 CNS.
Experiment [6] deals with PC-3 prostate.
Experiment [7] relates to SK-MEL-5 melanoma.
The test system of experiment [8] is UACC-62 melanoma.
Experiment [9] deals with LOX IMVI melanoma.
For experiment [10], the system named is SK-MEL-28 melanoma.
In experiment [11] the test system is EKVX NSCLC.
The subject of experiment [12] is SN12C renal.
Experiment [13] relates to UO-31 renal.
In experiment [14] the test system is TK-10 renal.
Experiment [15] deals with ACHN renal.
Experiment [16] concerns CAKI-1 renal.
The subject of experiment [17] is A498 renal.
For experiment [18], the system named is CCRF-CEM leukemia.
In experiment [19] the test system is MOLT-4 leukemia.
Experiment [20] has as its system SK-MEL-2 melanoma.

Molecules are shown by their SMILES. Values joined by “and” are separate entries in the source; they are usually repeats but may differ in a detail not shown here. Equal entries are not always repeated. This is part of a sample that, as a whole, favours compounds with a hit. Of some 83,000 tested, about 20% had one in any assay.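 Single-dose data. Exposure time 48 hours. Values below 10 considered active.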 A number with no mark means an inactive call. Active and inactive are the calls of the source.

With `Clc1ccc2c(NCCN3CCN(c4ccnc(N5CCCC5)n4)CC3)ccnc2c1`, the growth in experiment [1] is 0.29% (active); in experiment [2] it was 6.82% (active); in experiment [3], 90.7%; in experiment [4], 53.7%; in experiment [5] it was 6.81% (active); in [6] it was 58.6%. For the same compound, the growth was -16.8% (active) in experiment [7]; -29.5% (active) in experiment [8]; -70.1% (active) in [9]; -17.6% (active) in experiment [10]; 63% in experiment [11]; 57.2% in [12]. The growth in [13] was 25.8%; in experiment [14], 52.5%; in [15] it was 55.6%; in experiment [16] it was 27.7%; in [17], 51.5%; in experiment [18], 51.1%. Besides, the growth in experiment [19] was 47.2%.

As for `CC(=O)Nc1c(I)c(NC(C)=O)c(I)c(C(=O)O)c1I`, the growth in experiment [1] is 98.5% and 131%; in [2] it was 108% and 118%; in [3] it was 82% and 124%; in experiment [4], 107%; in [5], 102% and 106%; in experiment [6], 88.2% and 101%. Besides, the growth in experiment [7] is 103% and 105%; in experiment [8] it was 105% and 119%; in experiment [9], 95.8% and 111%; in experiment [10], 115% and 108%; in experiment [11], 102% and 90.6%; in experiment [12], 102% and 106%. In addition, the growth is 76.3% and 88.3% in [13]; 120% and 101% in experiment [14]; 96.9% and 112% in experiment [15]; 89.8% and 91.3% in experiment [16]; 107% and 123% in experiment [17]; 95.9% and 105% in experiment [18]. Also, the growth in experiment [19] was 96.9% and 90.1%.

For `O=C(NNc1ccccc1)c1ncc[nH]1`, the growth in [1] was 34.8%; in experiment [2], 54.9%; in [3] it was 85.2%; in experiment [4] it was 96.5%; in [5], 78.6%; in [6] it was 71.9%. Moreover, the growth in experiment [7] was 85%; in experiment [8], 10.9%; in experiment [9] it was 1.27% (active); in experiment [10], 40.7%; in [20] it was 78.2%; in experiment [12] it was 72%. The growth is 12.3% in [13]; 77.9% in experiment [14]; 14.5% in [15]; 3.43% (active) in experiment [16]; 98.3% in experiment [17]; 27.3% in experiment [19].

Turning to `O=C([C@H]1C[C@H]1c1ccc(S(F)(F)(F)(F)F)cc1)N1CCN(c2cc(Cl)ccc2C(F)(F)F)CC1`, the growth was 88.1% in experiment [1]; 67.5% in experiment [2]; 101% in [3]; 97.1% in [4]; 94.2% in experiment [5]; 74.2% in experiment [6]. For the same compound, the growth in experiment [7] was 89.9%; in experiment [8], 67.4%; in [9] it was 102%; in experiment [10], 97.1%; in experiment [11], 91.9%; in experiment [12], 101%. Also, the growth is 67.8% in experiment [13]; 93.6% in experiment [14]; 93.4% in [15]; 67.3% in experiment [16]; 94.4% in experiment [17]; 96.4% in experiment [18]. In addition, in experiment [19], the growth is 76.9%.

In the case of `Cc1ccc(NC(=O)c2ccc(CN3CCN(C)CC3)cc2)cc1Nc1nccc(-c2cccnc2)n1`, the growth in experiment [1] was 88.5% and 48.2%; in [2], 52.9% and 24.1%; in experiment [3], 99.4% and 82.5%; in [4], 112% and 95%; in [5], 89.4% and 65.7%; in experiment [6] it was 89.4% and 72%. The growth is 77.7% and 63.2% in experiment [7]; 92.3% and 87.9% in experiment [8]; 88.4% and 77.1% in experiment [9]; 109% and 77.8% in experiment [10]; 84.3% and 90.9% in experiment [11]; 94% and 83.7% in [12]. The growth in experiment [13] is 92.4% and 77.6%; in experiment [14], 110% and 74.9%; in experiment [15], 101% and 82.7%; in experiment [16], 100% and 102%; in experiment [17], 86.3% and 82.5%; in experiment [18], 93.4% and 49.7%. For the same compound, in [19], the growth is 82% and 45.1%.

`COc1nc2ccc(C)cc2cc1/C=[N+](\[O-])c1ccccc1`: the growth in [1] is 77.2%; in experiment [2] it was 95.1%; in experiment [3], 79.5%; in experiment [4], 86.6%; in experiment [5], 95.4%; in experiment [6] it was 68.2%. Also, the growth in experiment [7] is 96.2%; in experiment [8], 76.6%; in experiment [9], 77.8%; in experiment [10], 97.6%; in experiment [11] it was 77.8%; in experiment [12] it was 90.1%. The growth in [13] is 59.4%; in experiment [14], 116%; in [15] it was 83.5%; in experiment [16], 82.3%; in experiment [17], 75.6%; in experiment [18] it was 46.6%. The growth in experiment [19] is 82.8%.

Regarding `CC[C@H](C)[C@H](NC(=O)[C@H](CCCCN)NC(=O)[C@H](CCCCN)NC(=O)[C@@H](NC(=O)[C@@H](NC(=O)[C@@H](N)Cc1cnc[nH]1)[C@@H](C)CC)[C@@H](C)CC)C(=O)N[C@@H](CCCNC(=N)N)C(=O)N[C@H](C(=O)N[C@@H](Cc1c[nH]c2ccccc12)C(=O)N[C@@H](Cc1ccc(O)cc1)C(=O)N[C@@H](CCCNC(=N)N)C(=O)N[C@@H](CCCCN)C(=O)N[C@@H](C)C(=O)N[C@@H](Cc1c[nH]c2ccccc12)C(=O)N[C@@H](Cc1cnc[nH]1)C(=O)N[C@H](C(=O)N[C@@H](CC(C)C)C(=O)NCC(=O)N[C@@H](CCCCN)C(=O)N[C@H](C(N)=O)C(C)C)C(C)C)[C@@H](C)O`, the growth in experiment [1] was 21.4%; in experiment [2] it was 60.4%; in [3] it was 72.7%; in experiment [4], 58.6%; in experiment [5] it was 20.2%; in experiment [6] it was 67.1%. Besides, the growth in experiment [7] was 13.2%; in [8] it was -56.3% (active); in experiment [9] it was 70.5%; in experiment [10], 18.9%; in experiment [11], -26.4% (active); in experiment [12], 12.1%. For the same compound, the growth in [13] is 81.9%; in experiment [14] it was -16.8% (active); in experiment [15], 70.8%; in experiment [16], 17.5%; in experiment [17], 66.2%; in experiment [18], 76.2%. For the same compound, the growth in experiment [19] was 56.7%.

As to `Nc1[nH]nc(Nc2ccccc2)c1-c1nc2ccccc2s1`, the growth is 11.1% in [1]; 58.5% in [2]; 44.2% in experiment [3]; 34% in experiment [4]; 22% in experiment [5]; 14.9% in experiment [6]. Moreover, the growth in experiment [7] was 57.6%; in [8] it was 27.2%; in [9], -79.1% (active); in experiment [10], 35.4%; in experiment [11], 19%; in experiment [12], 34.2%. For the same compound, the growth was 18.8% in experiment [13]; 23% in experiment [14]; 15.5% in experiment [15]; 25.1% in experiment [16]; 46.8% in [17]; 8.45% (active) in [18]. For the same compound, in [19], the growth is 4.06% (active).

For `Cc1nonc1-c1ccc2c(c1)OCO2`, the growth is 97.5% and 107% in experiment [1]; 102% and 107% in [2]; 96.3% and 96.6% in experiment [3]; 112% and 95.7% in experiment [4]; 93.7% and 108% in experiment [5]; 96% in experiment [6]. The growth in experiment [7] is 99.3% and 101%; in [8], 110% and 97.7%; in experiment [9], 94.5% and 98.4%; in experiment [10] it was 118% and 169%; in [20] it was 113% and 100%; in experiment [12], 109% and 103%. For the same compound, the growth in experiment [13] is 95.2% and 96.6%; in experiment [14], 105% and 121%; in experiment [15], 109% and 107%; in experiment [16], 82.2% and 103%; in [17], 166%; in experiment [18], 86.9% and 94.1%. In experiment [19], the growth was 94.8%.

Regarding `O=C(c1ccc(Nc2nccc(NCCCNc3ccnc4cc(Cl)ccc34)n2)cc1)N1CCCCC1`, the growth in [1] is 92.2%; in experiment [2] it was 19.7%; in experiment [3], 90.5%; in [4] it was 35%; in [5], 23%; in [6] it was 36.5%. Further, the growth in [7] is 43.7%; in [8], 21.4%; in experiment [9] it was -14.3% (active); in [10] it was 71.8%; in experiment [11], 57%; in experiment [12], 34.3%. Further, the growth is 82.3% in experiment [13]; 73.2% in experiment [14]; 79.9% in [15]; 89.9% in experiment [16]; 69.1% in [17]; 25.3% in experiment [19].

In the case of `Oc1ccccc1C=Nc1ccc(N2CCN(c3ccccc3)CC2)cc1`, the growth in experiment [1] is 99.8%; in experiment [2] it was 99.5%; in experiment [3] it was 79.9%; in [4], 107%; in [5] it was 99.9%; in experiment [6], 77.8%. Also, the growth in experiment [7] is 97.2%; in experiment [8], 95.4%; in experiment [9] it was 98.5%; in experiment [10] it was 109%; in [11] it was 113%; in experiment [12], 102%. Also, the growth in experiment [13] was 86.3%; in [14], 93.8%; in experiment [15], 72.9%; in experiment [16], 91.9%; in [17], 98.6%; in [18], 62.2%. Besides, the growth in experiment [19] is 93.5%.
